{
  "source": "paper PMC4081663",
  "about": "“Single-Nucleotide Mutation Matrix of NF-κB”",
  "data": [
    {"target": "NF-kB p50 homodimer (Homo sapiens, UniProt P19838 1-433)", "sequence (P19838 1-433)": "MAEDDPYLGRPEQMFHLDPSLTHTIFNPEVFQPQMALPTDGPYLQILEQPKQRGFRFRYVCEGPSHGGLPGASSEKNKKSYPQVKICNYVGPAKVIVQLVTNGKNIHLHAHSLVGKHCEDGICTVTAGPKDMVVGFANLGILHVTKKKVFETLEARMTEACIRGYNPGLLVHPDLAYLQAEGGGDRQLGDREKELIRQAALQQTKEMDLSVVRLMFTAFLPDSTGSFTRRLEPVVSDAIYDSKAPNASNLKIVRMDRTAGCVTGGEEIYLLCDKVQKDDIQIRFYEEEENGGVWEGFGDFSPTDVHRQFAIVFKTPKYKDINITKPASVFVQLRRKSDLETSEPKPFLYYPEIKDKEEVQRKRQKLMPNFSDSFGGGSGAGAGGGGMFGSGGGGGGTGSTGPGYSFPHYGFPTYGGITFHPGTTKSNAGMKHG", "assay": "bimolecular dsDNA microarray; Bimolecular dsDNA microarray on aldehyde glass; probes annealed in 10 mM Tris-HCl pH 8.0, 100 mM NaCl, 1 mM EDTA; binding buffer and temperature as in ref 16, not stated; high values mean tight binding", "conditions": "protein: commercial; tags: Cy3-labeled for microarray; chain copies: 2; label: 5' amino linker to the slide; dsDNA, one strand shown", "units": {"binding signal": "a.u."}, "values": [
      {"sequence": "GGGACTTTCT", "binding signal": 20.2},
      {"sequence": "GGGTCTTTCC", "binding signal": 28.6},
      {"sequence": "GGCACTTTCC", "binding signal": 19.2},
      {"sequence": "GGGACTTCCC", "binding signal": 60.9},
      {"sequence": "GGGACTTACC", "binding signal": 25.4},
      {"sequence": "AGGACTTTCC", "binding signal": 21.1},
      {"sequence": "GGGAATTTCC", "binding signal": 57.5},
      {"sequence": "GGGACTATCC", "binding signal": 20},
      {"sequence": "GGGACTTGCC", "binding signal": 18.8},
      {"sequence": "GGGCCTTTCC", "binding signal": 20.5},
      {"sequence": "GTGACTTTCC", "binding signal": 20.4},
      {"sequence": "GGGACTTTCA", "binding signal": 24.7},
      {"sequence": "GGGACCTTCC", "binding signal": 19.8},
      {"sequence": "GGGACTTTTC", "binding signal": 29.6},
      {"sequence": "GGGACTTTCC", "binding signal": 52.8},
      {"sequence": "GGGACTTTAC", "binding signal": 38.1},
      {"sequence": "GGGACTGTCC", "binding signal": 32.4},
      {"sequence": "GGGATTTTCC", "binding signal": 58.5},
      {"sequence": "GGGAGTTTCC", "binding signal": 55.8},
      {"sequence": "GGGACTCTCC", "binding signal": 24.8},
      {"sequence": "GGAACTTTCC", "binding signal": 31.4},
      {"sequence": "CGGACTTTCC", "binding signal": 19.8},
      {"sequence": "GGGACTTTCG", "binding signal": 24.6},
      {"sequence": "GGGACGTTCC", "binding signal": 25},
      {"sequence": "GAGACTTTCC", "binding signal": 16.7},
      {"sequence": "GGTACTTTCC", "binding signal": 46.1},
      {"sequence": "GGGGCTTTCC", "binding signal": 49.7},
      {"sequence": "GGGACTTTGC", "binding signal": 22.9},
      {"sequence": "GGGACATTCC", "binding signal": 26.5},
      {"sequence": "TGGACTTTCC", "binding signal": 22.8},
      {"sequence": "GCGACTTTCC", "binding signal": 12.5}
    ]}
  ]
}
